Compound activity from PubChem.
GRIN3A LBD mod – NR3A (human) ligand-binding domain modulation. NR3A LBD differential scanning fluorimetry, Tm shift; 0% = protein alone, 100% = glycine-bound protein. Tm shift relative to glycine control, % at 25 µM. 340,000 compounds, 2.5% hits;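 active = melting temperature shift of at least 10% of the positive control shift, at one fixed dose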
CSC inhib – cancer stem cell inhibition; 300,000 compounds, 1.1% hits; inhibition, % at 7.5 µM; AID 2717; cancer stem cell-like cells viability, luminescence; in the data active = inhibition above about 75%; tested in HMLE shEcad cells
Beta apoptosis – blocks beta cell apoptosis. protection from apoptosis, % (test concentration not listed). INS-1E cytokine-induced death, ATP luminescence, 48 h; percent of positive-control rescue, neutral wells zero. 300,000 compounds, 0.8% hits;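 active = Every replicate reaches about 75%, or at least half do and their mean reaches it too, limit read from the data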;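 also: 0% = cytokine-treated negative control wells and 100% = positive control rescue; higher means more ATP so stronger rescue from cytokine killing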
SKKanGAS inh – inhibitors of SKKanGAS S. pyogenes growth in kanamycin (SK-promoter or general growth effect); BacTiter-Glo, 6 h; inhibition, % at 7.5 µM; 300,000 compounds, 1.3% hits;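 active = mean replicate score, as percent of positive control median, at least 50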;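 also: strain carries kanamycin resistance gene driven by streptokinase promoter and grows in 40 µg/ml kanamycin; loss of luminescence reflects streptokinase promoter inhibition or plain growth inhibition; 0% = median of DMSO wells and 100% = positive control at its reference dose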
MPTP inh – inhibitors of mitochondrial permeability transition pore | inhibition, % at 10 µM | isolated mouse mitochondria, Ca2+ swelling absorbance, 30 min | 360,000 compounds, 1.4% hits;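 active = inhibition of 50% or more, scaled per plate between neutral and stimulator controls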;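 also: 0% = DMSO wells given calcium and 100% = 1 mM EGTA wells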
Mdm2-MdmX inh – human Mdm2/MdmX binding inhibition; inhibition, % at 8 µM; SaOS-2 split-luciferase Mdm2/MdmX complementation, luminescence; O15151+Q00987; 330,000 compounds, 3% hits; AID 485346;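 active = inhibition of at least 50% at 8 µM in the primary screen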
Mdm2-MdmX conf – human Mdm2/MdmX binding inhibition, confirmed | shares compounds with Mdm2-MdmX inh | 10,000 compounds, 55% hits | AID 489028 | inhibition, % at 8 µM | luminescent assay; in the data active = inhibition above about 40%
FLuc counter – counter-screen for Mdm2/MdmX inhibitors: full-length luciferase; AID 504607; SaOS-2 full-length luciferase counterscreen, luminescence; shares compounds with Mdm2-MdmX inh; inhibition, % at 8 µM; 6,200 compounds, 77% hits;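 active = mean inhibition at 8 µM reaching about 37%, which flags the compound as non-specific, limit read from the data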;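 also: p53-null SaOS-2 cells with luciferase driven by a doxycycline-inducible promoter; compound on cells about two nights before reading with doxycycline added after day one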
* marks the source's active call; other numbers are inactive results; / = not tested or not shown. Only some compounds are listed: those with a hit (about 6.9% of all), similar ones and a draw of the others.

SMILES	GRIN3A LBD mod	CSC inhib	Beta apoptosis	SKKanGAS inh	MPTP inh	Mdm2-MdmX inh	Mdm2-MdmX conf	FLuc counter
O=C(Nc1ccc(S(=O)(=O)N2CCCC2)cc1)c1ccc([N+](=O)[O-])o1	27*	29	47	/	0	67*	31	/
O=C(c1ccc(Cl)cc1)C1CCN(Cc2ccccc2)CC1	-1	-4	-2	-3	1	22	/	/
CN(C[C@H](Cc1ccccc1)N(C[C@@H](CC1CCCCC1)N(CCc1ccccc1)N=O)N=O)N=O	0	14	2	5	0	3	/	/
CCCc1nc(SCC(=O)Nc2nnc(CC)s2)c2c(=O)n(C)c(=O)n(C)c2n1	-2	-5	19	-4	-2	46	/	/
CN(C)c1nc(NCc2ccccc2)nc(N/N=C/c2ccc(Br)cc2)n1	-2	5	10	1	-2	90*	33	/
NS(=O)(=O)c1ccc(CCNC(=O)CSc2nc3ccccc3c(=O)n2CCC(=O)N2CCCCC2)cc1	1	6	1	16	0	9	/	/
COC(=O)c1cc2c([nH]c1=O)CCCC2=O	3	/	/	/	0	/	/	/
CCN(CCCNC(=O)COc1cc(=O)n(CC)c2ccccc12)Cc1ccccc1	0	-6	-11	9	3	59*	46*	93*
CCN(CC)c1ccc(/C=N/NC(=O)c2ccc3nc[nH]c3c2)c(O)c1	5	106*	116*	6	2	73*	83*	53*
CCSc1nc2ccccc2n1C(=O)/C=C/c1ccc(OC)c(OC)c1	-2	9	-1	-12	1	100*	99*	54*
Cc1noc(C)c1CSCC(=O)Nc1cccc(C(F)(F)F)c1	-1	7	0	/	0	-5	/	/
O=C(Nc1ccccc1SCC1CSc2nc3ccccc3c(=O)n21)c1cccc(Cl)c1 (centres undefined)	0	30	6	3	0	77*	55*	43*
Cc1nn(-c2ccccc2)c(Cl)c1/C=N/NC(=O)c1[nH]ncc1Br	3	22	14	-1	0	-156	/	/
Cc1oc2c(c1C(=O)NCc1cccnc1)C(=O)c1ccccc1C2=O	2	101*	/	86*	/	99*	98*	4
CNc1cncc(-c2ccc(OC)c(OC)c2)n1	/	/	/	/	-1	/	/	/
O=C(O)c1cc(/C=N\O)ccc1OCc1ccccc1	2	7	3	-1	2	-28	/	/
O=c1c(Cl)c(Cl)cnn1Cc1nnc(-c2ccc(Cl)cc2)o1	-3	/	/	10	0	/	/	/
COc1ccccc1CNS(=O)(=O)c1ccc(-c2cnc(C3CC3)o2)cc1	-1	65	19	-3	5	54*	55*	66*
Cc1ccc(-n2nc3c(=O)n(CCCC(=O)NCc4ccccc4Cl)nc(C)c3c2C)cc1	2	-7	2	6	-2	22	/	/
COc1ccc(/C=C2\CCCc3c2nc2ccccc2c3C(=O)OCC(=O)c2c(N)n(C)c(=O)n(C)c2=O)cc1	/	9	11	19	/	86*	79*	44*
CCCNC(=O)C[C@@H]1C[C@@H]2c3cc(NS(=O)(=O)c4ccc(OC)cc4)ccc3O[C@@H]2[C@@H](CO)O1	/	/	/	/	0	/	/	/
Fc1ccccc1/C=N/NC(=S)Nc1ccc(Cl)cc1Cl	-3	64	13	-2	2	80*	72*	90*
